Compound activity: PubChem, NMMLSC
Avidin bead fluor – green autofluorescence of compounds with avidin beads – biophysical, 488/530 nm, flow cytometry, artefact control, profiling panel; compound fluorescence 488/530 nm; hits give high values; fluorescence (KMESF) at 10 µM; actives 0.38% (n = 220,000); AID 1775, 2009; in the data active means fluorescence above about 47
GSH fluor – compound fluorescence on glutathione beads, profiling panel, artefact control, biophysical, 488/530 nm, flow cytometry | GSH beads flow cytometry, compound fluorescence 488/530 nm; hits give high values | fluorescence (KMESF) at 10 µM | actives 0.25% (n = 190,000) | AID 1776, 2009; in the data active means fluorescence above about 89;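 further: glutathione beads carrying GST-tagged Bcl family fusion proteins plus one bare bead set; values are compound well signal with DMSO vehicle wells as background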
RGS8-Gao reg – RGS8-Galphao binding modulators, primary screen, biochemical, multiplexed bead flow cytometry; Guanine nucleotide-binding protein G(o) subunit alpha (Homo sapiens), P09471; actives lie on both sides; response (percent of control binding), % at 10 µM; actives 0.34% (n = 220,000); in the data active means response below about 60% or above about 140%; inactive means in between;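 further: Galphao activated as the GDP aluminium fluoride complex binding bead-coupled RGS8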
RGS16-Gao HTS – modulators of RGS16 binding to Galphao, primary screen, biochemical, human proteins, multiplexed bead flow cytometry; AID 1441, 2008; bead-based flow cytometry RGS16-Galphao binding, fluorescence; actives lie on both sides; binding response (% of control), % at 10 µM; actives 0.38% (n = 220,000); call rule not given here;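 further: Galphao activated by GDP with aluminum fluoride before binding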
Target sequence (O15492 whole entry, looked up): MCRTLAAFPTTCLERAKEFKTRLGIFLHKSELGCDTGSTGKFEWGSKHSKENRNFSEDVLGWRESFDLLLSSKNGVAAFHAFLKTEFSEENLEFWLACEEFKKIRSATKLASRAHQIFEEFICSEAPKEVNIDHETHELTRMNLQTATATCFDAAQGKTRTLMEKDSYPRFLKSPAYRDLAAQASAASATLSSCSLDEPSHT
Target sequence (P09471 whole entry, looked up): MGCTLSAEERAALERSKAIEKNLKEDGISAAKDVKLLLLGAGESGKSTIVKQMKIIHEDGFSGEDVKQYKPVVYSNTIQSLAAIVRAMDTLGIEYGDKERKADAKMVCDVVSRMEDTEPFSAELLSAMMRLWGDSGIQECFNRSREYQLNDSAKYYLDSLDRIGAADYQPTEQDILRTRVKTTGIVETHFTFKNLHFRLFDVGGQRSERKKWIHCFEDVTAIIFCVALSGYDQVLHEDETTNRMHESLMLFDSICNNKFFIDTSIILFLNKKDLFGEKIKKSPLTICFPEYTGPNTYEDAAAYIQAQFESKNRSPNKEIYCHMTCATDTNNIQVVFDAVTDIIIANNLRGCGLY
RGS4-Gao reg – modulators of RGS4 binding to Galphao, primary screen, biochemical, multiplexed bead flow cytometry. Guanine nucleotide-binding protein G(o) subunit alpha (Homo sapiens), P09471. actives lie on both sides. binding response (% of control), % at 10 µM. actives 0.33% (n = 220,000); in the data active means binding response below about 49% or above about 150%; inactive means in between;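 further: fluorescent Galphao activated with aluminum fluoride binding bead-coupled RGS4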
RGS7-Gao reg – RGS7-Galphao binding modulators, primary screen, biochemical, multiplexed bead flow cytometry | Guanine nucleotide-binding protein G(o) subunit alpha (Homo sapiens), P09471 | binding response (% of control), % at 10 µM | actives 0.35% (n = 220,000) | AID 1439, 2008 | actives lie on both sides; in the data active means binding response below about 49% or above about 150%; inconclusive means no clear call, values can overlap the other calls; inactive means in between;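 further: fluorescent Galphao held in activated GDP-AlF4 state binding bead-coupled RGS7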
An asterisk follows results filed as active; ? = inconclusive; nt = no result shown. The list is not random: actives were taken first. Their share in the collection is about 1.2%.

SMILES | Avidin bead fluor | GSH fluor | RGS8-Gao reg | RGS16-Gao HTS | RGS4-Gao reg | RGS7-Gao reg
CCCCC(=O)Nc1cccc(NC(=O)c2ccc(Br)cc2)c1 | 49* | 14 | 102 | 109 | 101 | 137
CCCC(C(=O)NC(C)(C)C)N(C(=O)c1snc(C(N)=O)c1N)c1ccc2c(c1)OCCO2 (stereo not drawn) | 47* | 11 | 101 | 108 | 116 | 136
CCOC(=O)c1ccc[n+](CC(=O)c2ccc(OC)cc2)c1 | 5 | 10 | 101 | 106 | 99 | 105
Cc1ccc(-c2nc3cccnc3s2)cc1NS(C)(=O)=O | -2 | 18 | 2.3* | -19* | -22* | -31*
COc1ccc(CCNC(=O)c2ccc(=O)[nH]n2)cc1OC | 7 | 41 | 100 | 106 | 104 | 103
CCN(CCn1cccn1)Cc1c(C(=O)N2C[C@@H](C)O[C@@H](C)C2)nc2ccc(Cl)cn12 | 11 | 51 | 104 | 103 | 103 | 102
O=C(COc1ccccc1N1C(=O)C2C3C=CC(C3)C2C1=O)c1ccccc1 (stereo not drawn) | 7 | nt | 102 | 98 | 102 | ?
c1ccc2sc(Cc3nnc4n3CCCCC4)nc2c1 | 88* | 25 | 102 | 106 | 106 | 122
Clc1cccc(-c2cc3nc4c(c(N5CCOCC5)n3n2)CCCC4)c1 | 35 | 19 | 101 | 102 | 100 | 100
Cc1[nH]c2ccccc2c1/C=N/NC(=O)CNC(=O)c1cccs1 | 9 | nt | 98 | 106 | 89 | ?
NNC(=O)[C@H](Cc1ccccc1)NC(=O)Nc1ccc2c(c1)OCCO2 | 5 | nt | 99 | 99 | 98 | ?
CCOC(=O)N1CCC(NC(=O)c2ccc(CNS(=O)(=O)c3ccc(F)cc3)cc2)CC1 | 61* | 21 | 99 | 105 | 102 | 117
CCc1ccc(C(=O)COC(=O)CNC(=O)c2cccs2)cc1 | 78* | 44 | 102 | 103 | 107 | 139
Cc1cc(C(C)(C)C)oc1C(=O)Nc1ccc(CC(=O)O)cc1 | 4 | 239* | 100 | 62 | 93 | 93
O=Cc1ccccc1OCc1nnsc1Cl | 11 | 11 | 95 | 86 | 90 | 95
CN(c1ccccc1C(=O)O)S(=O)(=O)c1ccc2c3c(cccc13)C(=O)N2 | 19 | 18 | 100 | 94 | 96 | 96
CCCCn1cnc2c(oc3nc4c(cc32)CCCC4)c1=O | 7 | nt | 103 | 103 | 108 | ?
O=C(C1CCN(S(=O)(=O)c2cccc3cccnc23)CC1)N1CCN(c2ccccc2)CC1 | 3 | 12 | 122 | 189 | 105 | 100
COC(=O)c1ccccc1NC(=O)CSc1nc(O)cc(=O)n1C1CCCC1 | 54* | 22 | 102 | 100 | 103 | 107
COc1ccccc1NC(=O)Nc1ccc(Br)cn1 | 6 | 266* | 103 | 110 | 106 | 107
Cc1ccc(NC(=O)c2ccc3ncsc3c2)cc1S(=O)(=O)N(C)C | 7 | nt | 97 | 101 | 104 | ?
COCCCn1c(SCC(=O)Nc2ccc(C(C)=O)cc2)nc2ccccc2c1=O | 7 | 259* | 100 | 92 | 94 | 99
Cn1c2ccccc2c2ncn(CCN3CCOCC3)c(=O)c21 | 9 | 253* | 123 | 161 | 118 | 114
Cc1c(Cc2ccc3c(c2)OCO3)sc(NC(=O)c2ccc3ccccc3c2)c1C(N)=O | 1 | 13 | 29* | 11* | 20* | 35*
CCOC(=O)C1=C(N)OC2=C(C(=O)CCC2)C1c1ccccc1OC (stereo not drawn) | 11 | 16 | 101 | 105 | 99 | 99
COC(=O)C1CCN(C(=O)C(C)Oc2ccc(Cl)cc2Cl)CC1 (stereo not drawn) | 57* | 28 | 102 | 104 | 108 | 138
Cc1occc1C(=O)NN=C1C2CC3CC(C2)CC1C3 | 8 | 105* | 101 | 103 | 101 | 100
CCCC(c1nnnn1Cc1cccs1)N1CCN(C2CCCC2)CC1 (stereo not drawn) | 117* | 19 | 98 | 101 | 104 | 150
